# Source: PubChem BioAssay
# A selection: hits, their analogues and other compounds. The true share with any hit is near 21%.
# Pf growth 96h: P. falciparum growth inhibition at 96 hours; P. falciparum luciferase reporter growth, 96 h; Potency, µM (titrated, usually from 28.7 µM), actives largely listed as inhibitors; 320,000 compounds, 6.9% hits; AID 504834
#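 Compounds incubated with erythrocytes infected by luciferase-expressing P. falciparum (2% hematocrit, 0.05% parasitemia final) for 96 hours, 37 C in 5% CO2. Growth inhibition scored as decreased luciferase luminescence.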
# Pf growth 48h: P. falciparum growth inhibition at 48 hours (one generation) | P. falciparum luciferase growth in erythrocytes, 48 h | Potency, µM (highest dose often 28.7 µM), most hits filed as inhibitors | 310,000 compounds, 5.9% hits
#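 Firefly luciferase activity from engineered P. falciparum reports growth; inhibitors lower the luminescent signal. Cultures contained 2% hematocrit erythrocytes at 0.1% final parasitemia.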
# NS1 function inh: blocks influenza NS1 protein function; 270,000 compounds, 0.4% hits; Potency, µM (highest dose often 46.1 µM); calls by dose curve; also: actives are rising curves; nearly all actives have a fitted effect of over 50% in size
#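 Growth recovery, yeast-based: influenza A NS1 expressed in S. cerevisiae causes slow growth, and suppressors are detected by OD600. The parent strain without NS1 is used as positive control.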
# Shiga inhibitor: inhibitors of Shiga toxin in Vero cells | Vero cells, Shiga toxin protein synthesis inhibition reporter | inhibition, % at 38.7 µM | 290,000 compounds, 9.2% hits | AID 2315; in the data active = inhibition mostly above about 28%, no sharp cut-off; inactive = mostly below about 43%
# Cycloheximide cs: counter-screen hit for Shiga toxin inhibitors, cycloheximide | cell reporter, cycloheximide protein synthesis inhibition counterscreen | max response, % | AID 2314 | 300,000 compounds, 12% hits; in the data active = max response mostly above about 13%, no sharp cut-off; inactive = mostly below about 14%; also: read at 38.3 µM for the half of the compounds with a filed dose
# A number is an active result; n = inactive; u = inconclusive; x = no result shown; [ ] = dose if it differs, or a comment. Unless noted, calls follow the shape of the dose curve; as a rule, active = well fitted inhibition curve with a large enough effect; inconclusive = small, poorly fitted or top-dose-only effect, or another doubt; inactive = no such curve, though single readings can be large or run the other way.
SMILES,Pf growth 96h,Pf growth 48h,NS1 function inh,Shiga inhibitor,Cycloheximide cs
Cc1cccc(-[n+]2c(C)cc(C)c3c(=O)[nH]c(=O)[nH]c32)c1,n,n,n,n,n
Nc1ccc2c(c1)C(=O)c1ccccc1C2=O,n,n,x,x,x
O=C(CNC1CCCCCC1)c1cccs1,n,n,n,n,n
O=C(CN1C(=O)/C(=C\c2ccc(F)cc2)Oc2ccccc21)N1CCN(c2ccccn2)CC1,7.38µM,n,n,n,n
Cn1nccc1C(=O)Oc1cccc(/C=N/NC(=O)c2ccccc2O)c1,n,n,x,33,n
COc1ccc(-c2cc(C(=O)Nc3cc(C)nn3-c3ccccc3)no2)cc1,x,n,n,72,40
CN(CCc1cnn(C)c1)C(=O)C1CCC(=O)N(CC2CCCCC2)C1 (stereo unspecified),n,n,n,n,n
Cc1ccc(CNC(=O)C2CCC(=O)N(CCc3cccc(F)c3)C2)cc1 (stereo unspecified),n,n,n,n,n
Cc1cc(C)n2nc(-c3ccco3)nc2n1,n,n,x,n,n
Cc1ccc(N2C(=O)c3ccc(N)cc3C2=O)cc1,n,n,n,67,30
Cc1cccc(N(Cc2cc3ccccc3[nH]c2=O)C(=O)c2cccs2)c1,n,u,n,n,n
Cc1cccc(C)c1NC(=O)Cn1cc(C=O)c2ccccc21,u,n,n,n,n
COc1cc(/C=C(\C#N)c2ccccn2)ccc1OCc1ccccc1,u,9.3µM,n,77,31
O=C(Cc1ccccc1F)Nc1nc(-c2ccc(F)cc2)cs1,n,n,n,64,26
Cc1cc(=O)n2nc(N3CCCC(C(=O)NC4CCCCC4C)C3)sc2n1 (stereo unspecified),n,n,n,n,n
CC1(C)CC(Nc2ccc(Nc3ccccc3)cc2)CC(C)(C)N1,7.4µM,3.3µM,n,n,n
CC1=C(C(=O)Nc2ccccc2)C(c2ccccc2[N+](=O)[O-])NC(=O)N1 (stereo unspecified),u,n,n,n,16.7
O=C(c1ccccc1)c1ccc(COC(=O)c2cnccn2)cc1,u,n,n,n,n
COc1ccc(/C=C2/N=C(SC)NC2=O)cc1OC,n,n,n,n,16
O=C(Cc1coc2ccc3ccccc3c12)N1CCc2ccccc21,8.28µM,n,n,n,n
C/C(=N\NC(=O)c1cccc2ccccc12)c1cccnc1,n,n,n,n,n
COCc1c(C(=O)N(C)Cc2ccccc2N2CCCC2)oc2ccccc12,9.3µM,u,x,x,x
COc1cccc(-c2nnc(SCC(=O)N(C(C)C)C(C)C)o2)c1,n,n,n,55.8,n
Cn1c(N)c(C(=O)COC(=O)C2(c3cccc(F)c3)CCCC2)c(=O)n(C)c1=O,13µM,7.4µM,n,n,n
O=C(NC(C(=O)c1ccccc1)N1CCCCCC1)c1ccco1 (stereo unspecified),u,n,n,n,n
SMILES,Pf growth 96h,Pf growth 48h,NS1 function inh,Shiga inhibitor,Cycloheximide cs
O=C(Nc1ccccn1)C1COc2ccccc2O1 (stereo unspecified),5.86µM,n,n,64.4,31.8
COc1cccc(/C=N/Nc2nnc3c(n2)[nH]c2ccccc23)c1OC,n,n,n,50,36
CN(C)CCCSc1nc2ccccc2s1,n,n,x,68.1,22.6
CCOC(=O)C1(Cc2ccccc2)CCCN(Cc2ccc(OCC)c(CO)c2)C1 (stereo unspecified),n,u,n,n,n
COc1cc(OC)cc(-c2nnc(Nc3nc4c(F)cccc4s3)o2)c1,12µM,n,n,n,n
Cc1c(C(=O)NC2CC2)oc2ccccc12,n,n,x,x,x
CSc1ccc(/C=C/C(=O)OCC(=O)N2CCc3ccccc32)cc1,n,u,x,x,x
CC(C)(C)OC(=O)N1CCC(c2c(C(=O)NCC3CCN(C4CCCC4)C3)cnn2-c2ccccc2)CC1 (stereo unspecified),n,3.7µM,n,n,n
COCCn1c(-c2ccccc2)nc2ccccc21,n,n,u,96.1,65.6
Cc1ccc2occ(/C=N/NC(=O)c3ccc(O)cc3)c(=O)c2c1,n,n,n,n,n
CC(=O)N1N=C(c2ccc(C)cc2)OC1c1ccc(C(C)C)cc1 (stereo unspecified),n,n,n,163.9,38.3
COc1ccc(C(=O)NC(=C(Cl)Cl)S(=O)(=O)c2ccc(C)cc2)cc1,n,n,n,n,21.5
COc1cccc(CN2c3ccc(Br)cc3C(=O)CS2(=O)=O)c1,u,9.3µM,x,x,x
COc1ccccc1NC(=O)c1ccc(NC(=O)C2COc3ccccc3O2)cc1 (stereo unspecified),n,n,n,n,n
Cc1cc(OCc2cc(C(=O)N3CCCCCC3)no2)cc(C)c1Cl,u,n,n,128,61
Clc1cccc(N=NN2CCOCC2)c1Cl,n,u,n,n,20
CCCCN(C(=O)Cn1nnc2ccccc21)C(C(=O)NCc1ccco1)c1ccncc1 (stereo unspecified),n,n,n,n,n
N/C(=N\OC(=O)c1ccccc1Br)c1ccc([N+](=O)[O-])cc1,n,n,n,19,10
O=c1c2ccccc2cnn1CCOc1cccc(Br)c1,9.3µM,u,n,120,51
C[n+]1ccc(-c2ccccc2)c2ccccc21,u,1.04µM,x,x,x
CCc1ccccc1-n1nnnc1-c1cnccc1C(F)(F)F,n,n,n,n,n
CCCN1C2=NCCN2c2ccccc21,4.15µM,n,n,n,n
CC(C)(C)c1csc(N/N=C/c2ccc(O)cc2)n1,u,n,n,91,47
CCOc1ccc(C2CC(=O)NC(SCC(=O)OC)=C2C#N)cc1 (stereo unspecified),n,x,n,n,n
Cc1nnc(-c2ccco2)c2cn(-c3cccc(Br)c3)nc12,n,u,n,n,44
SMILES,Pf growth 96h,Pf growth 48h,NS1 function inh,Shiga inhibitor,Cycloheximide cs
O=C(Nc1cccc(Cl)c1)N(CCCN1CCOCC1)Cc1ccccc1F,2.1µM,n,n,n,n
COc1ccc(-c2cc(=O)oc3c(C)c(O)c(CN(C)C)cc23)cc1,x,u,n,n,n
COc1ccc(NCc2ccsc2)cc1,n,u,n,44,41
Cc1cc(C)c2c(N)c3ccccc3nc2n1,n,15µM,n,n,n
Cc1ccc(C(=O)NCCCNC(=O)Cc2ccccc2)cn1,u,n,n,n,n
COc1c2ccoc2nc2c(OC)cccc12,n,x,n,44,n
CN1N=C(/C=C/c2ccccc2)CCC1=O,n,n,x,87.7,28.3
Cc1ccc(S(=O)(=O)Nc2nc(C)c(NC(=O)Nc3ccc(Cl)cc3Cl)s2)cc1,n,n,n,n,n
Cc1cccc(NC(=O)Cc2cccs2)n1,n,n,n,69,33
Cc1ccc(-n2[nH]c3c4c(ccc3c2=O)C(=O)c2ccccc2C4=O)cc1,n,n,n,n,n
CCOC(=O)c1sc(-c2ccc(F)cc2)cc1NC(=O)Nc1ccccc1OC,8.3µM,u,n,n,n
CCC(C)/C(C)=N/NC(=O)CNS(=O)(=O)c1ccc([N+](=O)[O-])cc1 (stereo unspecified),u,u,x,n,n
O=C(NCCCCC(NC(=O)c1ccc([N+](=O)[O-])cc1)C(=O)O)c1ccc([N+](=O)[O-])cc1 (stereo unspecified),n,x,n,n,n
CCOC(=O)CNC(=O)c1ccc(Cl)s1,u,n,n,n,n
